# The list is not random: actives were taken first. Their share in the collection is about 2.3%.
# HTR1A agonist: 5-HT1a (human) receptor agonism; P08908; actives 0.56% (n = 65,000); AID 567; activation, % at 10 µM; CHO 5-HT1a Ga15 NFAT-bla reporter, FRET ratio; 0% basal, 100% maximal reference agonist;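 active = activation above the screen-wide mean activation plus 3 SD, cut at about 19% in these data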
# 5HT1E antag: antagonists of human 5-HT1E serotonin receptor; actives 0.99% (n = 65,000); inhibition, % at 6 µM; AID 571; CHO 5-HT1E Ga15 NFAT-bla reporter, FRET, antagonist;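 active = inhibition above a set limit, the mean inhibition across every tested compound plus 3 SD, cut at about 29% in these data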;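 note: signal is the 460 over 535 nm emission ratio of beta-lactamase substrate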
# HTR1E agonist: activates the human 5-HT1E serotonin receptor; P28566; CHO 5-HT1E Ga15 NFAT-bla reporter, FRET; 0% DMSO wells, 100% control agonist wells; activation, % at 6 µM; actives 0.69% (n = 65,000); AID 574;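 active = activation above a set limit, the screen-wide mean activation plus 3 SD, cut at about 8.5% in these data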
# 5-HT1A blocker: antagonists of human 5-HT1a serotonin receptor; P08908; CHO 5-HT1a Ga15 NFAT-bla reporter, antagonist mode; actives 0.68% (n = 62,000); inhibition, % at 10 µM;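 active = inhibition above the mean of all tested compounds plus 3 SD, cut at about 43% in these data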;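 note: receptor stimulated by 5-CT agonist at 100 nM near EC80; beta-lactamase reporter measured by ratiometric fluorescence of a cleavable substrate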
# Htt clearance: compounds clearing mutant huntingtin protein | HeLa Exon1htt(103Q)mCFP, aggregate imaging; zero = plate's median compound well | inhibition, % at 1.5 µM | actives 0.42% (n = 47,000) | AID 853;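 active = inhibition of aggregate fluorescence above about 70%, also judged a hit by eye on the cell image, limit read from the data, passing the limit was not always enough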;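 note: cells exposed to compound for three days before fixation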
# Numbers stand for hits; . = inactive; / = no result given.
SMILES,HTR1A agonist,5HT1E antag,HTR1E agonist,5-HT1A blocker,Htt clearance
CCNc1nc(CC)nc2c1oc1ccccc12,.,29,.,.,.
CCOC(=O)c1ccccc1NC(=O)Cn1c(-c2nonc2N)nc2ccccc21,.,74,.,80,/
c1coc(CNc2ncnc3c2oc2ccccc23)c1,.,.,.,.,/
CC1=C(C(=O)Nc2ccccc2)C(c2ccc(C)o2)n2c(s/c(=C\c3ccco3)c2=O)=N1 (stereo unspecified),.,42,.,.,.
COc1ccc(C2=Nn3c(nnc3-c3cccnc3)SC2)cc1OC,.,33.8,.,/,/
O=C(NCCc1c[nH]c2ccccc12)Nc1ccccc1,/,/,/,/,.
Cc1ccccc1-c1nc(CN2CCC(C(=O)NCCCN3CCCC3)CC2)c(C)o1,.,.,17.4,.,.
CCCCOc1ccc(-c2nnc(N)s2)cc1,.,.,.,/,/
COC(=O)c1ccccc1NC(=O)CSc1nnc(CNS(=O)(=O)c2ccc(C)cc2)n1C,.,.,.,.,.
OC(COCc1ccccc1)CN1CCN(c2ccccc2F)CC1 (stereo unspecified),.,.,.,.,/
CC1CCCN(c2nc3c(c(=O)[nH]c(=O)n3C)n2CCSc2ncccn2)C1 (stereo unspecified),.,.,.,.,/
Cc1ccc(C(c2nnnn2Cc2ccccc2)N2CCN(Cc3ccccc3)CC2)cc1 (stereo unspecified),/,/,/,/,.

# High-throughput results (PubChem)
